How the values were obtained:
[1] = molecular target: Sphingosine kinase 1 (Homo sapiens) (UniProt Q9NYA1); conditions: at 1 µM;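 also: mean SPHK1 inhibition value reported from the GSK PKIS kinase panel screen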
[2] = molecular target: T1, Sphingosine kinase 2 (Homo sapiens) (UniProt Q9NRA0); conditions: at 0.1 µM
T1 sequence (whole entry): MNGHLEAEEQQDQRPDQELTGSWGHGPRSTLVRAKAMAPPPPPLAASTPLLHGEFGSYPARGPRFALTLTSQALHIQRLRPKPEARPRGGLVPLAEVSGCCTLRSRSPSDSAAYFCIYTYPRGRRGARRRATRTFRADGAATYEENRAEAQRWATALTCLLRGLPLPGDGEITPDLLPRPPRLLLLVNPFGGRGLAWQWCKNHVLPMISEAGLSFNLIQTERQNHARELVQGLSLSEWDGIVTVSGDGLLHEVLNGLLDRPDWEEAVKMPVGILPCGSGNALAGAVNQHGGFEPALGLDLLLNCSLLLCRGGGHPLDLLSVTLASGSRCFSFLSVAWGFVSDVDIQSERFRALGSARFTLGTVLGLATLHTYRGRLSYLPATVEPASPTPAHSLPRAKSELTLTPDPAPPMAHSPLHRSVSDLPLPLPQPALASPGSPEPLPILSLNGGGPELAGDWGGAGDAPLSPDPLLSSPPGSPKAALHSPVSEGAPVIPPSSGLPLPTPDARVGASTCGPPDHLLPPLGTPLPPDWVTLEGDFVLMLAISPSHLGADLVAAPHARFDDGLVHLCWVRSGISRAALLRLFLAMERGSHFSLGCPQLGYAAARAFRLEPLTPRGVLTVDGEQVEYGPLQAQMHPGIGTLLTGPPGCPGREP

[3] = molecular target: T1, Sphingosine kinase 2 (Homo sapiens); conditions: at 1 µM
[4] = molecular target: Casein kinase II subunit alpha (Homo sapiens) (UniProt P68400); conditions: at 0.1 µM
[5] = molecular target: Casein kinase II subunit alpha (Homo sapiens) (UniProt P68400); conditions: at 1 µM
[6] = molecular target: T2, Inhibitor of nuclear factor kappa-B kinase subunit alpha (Homo sapiens) (UniProt O15111); conditions: at 0.1 µM
T2 sequence (whole entry): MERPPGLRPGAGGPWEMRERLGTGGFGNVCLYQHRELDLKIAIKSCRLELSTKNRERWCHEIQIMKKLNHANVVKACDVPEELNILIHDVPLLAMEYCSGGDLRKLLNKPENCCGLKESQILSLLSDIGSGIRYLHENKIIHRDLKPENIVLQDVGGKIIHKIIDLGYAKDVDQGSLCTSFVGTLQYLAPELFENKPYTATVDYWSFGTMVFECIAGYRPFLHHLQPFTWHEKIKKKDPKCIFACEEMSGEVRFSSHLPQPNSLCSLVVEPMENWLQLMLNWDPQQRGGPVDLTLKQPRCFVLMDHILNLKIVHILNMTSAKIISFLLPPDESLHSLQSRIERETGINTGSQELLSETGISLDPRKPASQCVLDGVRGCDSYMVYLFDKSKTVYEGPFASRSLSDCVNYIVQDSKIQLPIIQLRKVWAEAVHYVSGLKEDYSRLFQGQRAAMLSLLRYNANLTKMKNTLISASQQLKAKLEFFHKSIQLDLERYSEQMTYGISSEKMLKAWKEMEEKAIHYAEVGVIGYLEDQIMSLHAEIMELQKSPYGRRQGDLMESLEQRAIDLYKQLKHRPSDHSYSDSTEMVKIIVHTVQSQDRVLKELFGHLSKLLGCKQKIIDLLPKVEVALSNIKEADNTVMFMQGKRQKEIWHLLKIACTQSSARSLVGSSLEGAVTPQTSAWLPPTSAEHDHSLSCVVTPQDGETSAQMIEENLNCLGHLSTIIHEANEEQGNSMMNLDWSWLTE

[7] = molecular target: T2, Inhibitor of nuclear factor kappa-B kinase subunit alpha (Homo sapiens); conditions: at 1 µM
[8] = molecular target: T3, Inhibitor of nuclear factor kappa-B kinase subunit beta (Homo sapiens) (UniProt O14920); conditions: at 0.1 µM
T3 sequence (whole entry): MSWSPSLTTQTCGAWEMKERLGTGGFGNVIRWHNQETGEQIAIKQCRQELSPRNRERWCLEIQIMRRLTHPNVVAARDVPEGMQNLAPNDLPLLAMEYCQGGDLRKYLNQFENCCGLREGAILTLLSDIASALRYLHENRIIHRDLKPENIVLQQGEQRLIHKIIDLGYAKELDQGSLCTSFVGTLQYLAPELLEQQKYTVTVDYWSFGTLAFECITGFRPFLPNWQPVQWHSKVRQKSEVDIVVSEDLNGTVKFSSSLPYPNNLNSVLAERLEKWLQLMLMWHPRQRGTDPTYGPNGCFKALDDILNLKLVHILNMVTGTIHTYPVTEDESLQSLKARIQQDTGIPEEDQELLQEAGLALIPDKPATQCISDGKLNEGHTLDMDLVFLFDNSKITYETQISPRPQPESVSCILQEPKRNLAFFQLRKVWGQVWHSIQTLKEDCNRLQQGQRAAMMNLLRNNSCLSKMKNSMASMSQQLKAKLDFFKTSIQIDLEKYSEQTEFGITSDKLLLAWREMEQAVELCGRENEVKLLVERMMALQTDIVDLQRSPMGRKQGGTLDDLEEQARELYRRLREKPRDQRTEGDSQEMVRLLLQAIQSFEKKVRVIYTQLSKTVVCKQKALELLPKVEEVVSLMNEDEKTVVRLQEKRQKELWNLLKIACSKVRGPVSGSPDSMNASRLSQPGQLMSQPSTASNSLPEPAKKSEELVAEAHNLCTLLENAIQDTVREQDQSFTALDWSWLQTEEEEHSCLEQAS

[9] = molecular target: T3, Inhibitor of nuclear factor kappa-B kinase subunit beta (Homo sapiens); conditions: at 1 µM
[10] = molecular target: T4, Inhibitor of nuclear factor kappa-B kinase subunit epsilon (Homo sapiens) (UniProt Q14164); conditions: at 0.1 µM
T4 sequence (whole entry): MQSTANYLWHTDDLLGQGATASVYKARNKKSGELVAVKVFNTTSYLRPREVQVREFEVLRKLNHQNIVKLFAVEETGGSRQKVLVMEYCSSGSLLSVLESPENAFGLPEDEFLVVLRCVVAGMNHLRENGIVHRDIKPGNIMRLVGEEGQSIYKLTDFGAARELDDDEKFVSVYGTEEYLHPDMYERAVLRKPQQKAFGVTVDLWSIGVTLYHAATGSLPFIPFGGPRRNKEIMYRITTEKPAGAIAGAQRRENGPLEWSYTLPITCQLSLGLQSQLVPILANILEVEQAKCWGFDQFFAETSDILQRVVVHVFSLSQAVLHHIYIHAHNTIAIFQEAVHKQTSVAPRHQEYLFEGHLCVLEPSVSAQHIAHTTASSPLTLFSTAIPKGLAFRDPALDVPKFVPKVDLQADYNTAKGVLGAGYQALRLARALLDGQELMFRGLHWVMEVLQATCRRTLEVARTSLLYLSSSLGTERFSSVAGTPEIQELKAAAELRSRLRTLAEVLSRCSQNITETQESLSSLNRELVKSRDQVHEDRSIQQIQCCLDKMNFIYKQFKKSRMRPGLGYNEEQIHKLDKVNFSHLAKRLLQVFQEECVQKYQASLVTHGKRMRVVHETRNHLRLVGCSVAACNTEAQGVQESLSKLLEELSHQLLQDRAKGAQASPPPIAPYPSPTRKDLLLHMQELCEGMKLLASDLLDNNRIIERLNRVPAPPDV

[11] = molecular target: T4, Inhibitor of nuclear factor kappa-B kinase subunit epsilon (Homo sapiens); conditions: at 1 µM
[12] = molecular target: T5, Serine/threonine-protein kinase Nek1 (Homo sapiens) (UniProt Q96PY6); conditions: at 0.1 µM
T5 sequence (whole entry): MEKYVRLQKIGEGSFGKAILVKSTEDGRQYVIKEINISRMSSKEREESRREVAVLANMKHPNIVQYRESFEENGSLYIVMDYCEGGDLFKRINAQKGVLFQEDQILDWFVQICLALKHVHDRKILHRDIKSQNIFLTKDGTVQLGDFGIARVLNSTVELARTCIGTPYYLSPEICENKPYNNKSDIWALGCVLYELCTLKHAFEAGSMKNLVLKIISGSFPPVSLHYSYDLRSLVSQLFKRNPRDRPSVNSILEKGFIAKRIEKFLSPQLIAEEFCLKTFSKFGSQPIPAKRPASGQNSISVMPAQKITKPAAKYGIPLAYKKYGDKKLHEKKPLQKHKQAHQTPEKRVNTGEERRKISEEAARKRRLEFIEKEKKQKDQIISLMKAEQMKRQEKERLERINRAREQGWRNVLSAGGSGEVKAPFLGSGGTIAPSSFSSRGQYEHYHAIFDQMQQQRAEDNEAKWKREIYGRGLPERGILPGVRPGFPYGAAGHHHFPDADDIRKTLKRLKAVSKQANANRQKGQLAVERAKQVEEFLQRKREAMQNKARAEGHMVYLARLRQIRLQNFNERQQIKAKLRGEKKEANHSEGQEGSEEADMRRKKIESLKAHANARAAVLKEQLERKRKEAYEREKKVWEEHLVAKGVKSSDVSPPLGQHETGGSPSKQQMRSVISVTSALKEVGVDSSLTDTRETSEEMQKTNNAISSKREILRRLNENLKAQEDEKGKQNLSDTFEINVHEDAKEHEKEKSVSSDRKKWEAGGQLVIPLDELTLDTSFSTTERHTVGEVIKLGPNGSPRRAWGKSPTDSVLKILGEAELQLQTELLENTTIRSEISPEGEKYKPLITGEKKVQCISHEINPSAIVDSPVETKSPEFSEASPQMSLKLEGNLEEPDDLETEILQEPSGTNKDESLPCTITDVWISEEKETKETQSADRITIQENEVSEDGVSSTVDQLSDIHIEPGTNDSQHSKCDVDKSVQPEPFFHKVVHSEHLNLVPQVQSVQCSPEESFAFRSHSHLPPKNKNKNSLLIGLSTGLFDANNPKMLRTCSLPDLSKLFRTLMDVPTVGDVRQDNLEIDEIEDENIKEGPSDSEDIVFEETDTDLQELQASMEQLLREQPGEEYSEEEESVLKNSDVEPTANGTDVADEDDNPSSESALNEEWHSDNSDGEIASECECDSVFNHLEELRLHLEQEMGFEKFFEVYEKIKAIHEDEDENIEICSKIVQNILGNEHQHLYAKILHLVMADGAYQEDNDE

[13] = molecular target: T5, Serine/threonine-protein kinase Nek1 (Homo sapiens); conditions: at 1 µM
[14] = molecular target: T6, Serine/threonine-protein kinase Nek2 (Homo sapiens) (UniProt P51955); conditions: at 0.1 µM
T6 sequence (whole entry): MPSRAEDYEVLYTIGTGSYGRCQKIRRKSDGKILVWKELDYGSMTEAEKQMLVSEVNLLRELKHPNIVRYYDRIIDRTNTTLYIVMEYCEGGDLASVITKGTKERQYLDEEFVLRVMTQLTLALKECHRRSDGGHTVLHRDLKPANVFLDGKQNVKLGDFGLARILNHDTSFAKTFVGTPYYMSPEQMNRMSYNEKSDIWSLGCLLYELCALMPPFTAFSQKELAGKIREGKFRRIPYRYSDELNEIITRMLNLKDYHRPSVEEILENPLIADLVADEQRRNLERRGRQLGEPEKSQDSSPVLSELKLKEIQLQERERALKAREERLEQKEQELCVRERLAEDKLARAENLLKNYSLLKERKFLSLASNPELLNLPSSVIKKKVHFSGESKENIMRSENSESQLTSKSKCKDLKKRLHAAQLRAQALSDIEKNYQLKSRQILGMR

[15] = molecular target: T6, Serine/threonine-protein kinase Nek2 (Homo sapiens); conditions: at 1 µM
[16] = molecular target: Serine/threonine-protein kinase Nek6 (Homo sapiens) (UniProt Q9HC98); conditions: at 0.1 µM
[17] = molecular target: Serine/threonine-protein kinase Nek6 (Homo sapiens) (UniProt Q9HC98); conditions: at 1 µM
[18] = molecular target: Serine/threonine-protein kinase Nek7 (Homo sapiens) (UniProt Q8TDX7); conditions: at 0.1 µM
[19] = molecular target: Serine/threonine-protein kinase Nek7 (Homo sapiens) (UniProt Q8TDX7); conditions: at 1 µM
[20] = molecular target: T7, Serine/threonine-protein kinase Nek9 (Homo sapiens) (UniProt Q8TD19); conditions: at 0.1 µM;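 also: reported value is the mean percent inhibition of NEK9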
T7 sequence (whole entry): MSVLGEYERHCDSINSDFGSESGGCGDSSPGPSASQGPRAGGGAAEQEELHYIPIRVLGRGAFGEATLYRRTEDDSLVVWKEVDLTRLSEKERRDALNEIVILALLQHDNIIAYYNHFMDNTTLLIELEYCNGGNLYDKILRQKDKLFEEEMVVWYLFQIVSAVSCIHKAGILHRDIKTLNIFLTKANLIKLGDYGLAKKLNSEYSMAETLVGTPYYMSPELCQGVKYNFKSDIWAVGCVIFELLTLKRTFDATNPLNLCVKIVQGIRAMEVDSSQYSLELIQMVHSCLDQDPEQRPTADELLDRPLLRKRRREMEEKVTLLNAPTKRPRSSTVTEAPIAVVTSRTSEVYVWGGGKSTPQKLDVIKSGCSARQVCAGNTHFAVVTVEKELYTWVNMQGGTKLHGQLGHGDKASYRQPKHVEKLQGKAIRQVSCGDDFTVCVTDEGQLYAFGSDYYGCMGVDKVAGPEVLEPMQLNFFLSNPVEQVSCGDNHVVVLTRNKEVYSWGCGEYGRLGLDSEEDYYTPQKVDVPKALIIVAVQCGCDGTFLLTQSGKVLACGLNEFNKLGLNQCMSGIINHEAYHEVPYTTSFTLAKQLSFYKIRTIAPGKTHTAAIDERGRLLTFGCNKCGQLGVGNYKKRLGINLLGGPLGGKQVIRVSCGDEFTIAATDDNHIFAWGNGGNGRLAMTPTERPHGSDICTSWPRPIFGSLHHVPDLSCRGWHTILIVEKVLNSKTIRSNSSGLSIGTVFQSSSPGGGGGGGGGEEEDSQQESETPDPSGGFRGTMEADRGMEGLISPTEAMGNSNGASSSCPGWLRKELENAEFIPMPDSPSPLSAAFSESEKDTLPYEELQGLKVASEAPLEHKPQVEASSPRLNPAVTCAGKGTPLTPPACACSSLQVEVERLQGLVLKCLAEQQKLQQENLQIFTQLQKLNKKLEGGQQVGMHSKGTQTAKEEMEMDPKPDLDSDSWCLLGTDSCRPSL

Serine/threonine-protein kinase Nek6 (Homo sapiens), sequence (Q9HC98 whole entry): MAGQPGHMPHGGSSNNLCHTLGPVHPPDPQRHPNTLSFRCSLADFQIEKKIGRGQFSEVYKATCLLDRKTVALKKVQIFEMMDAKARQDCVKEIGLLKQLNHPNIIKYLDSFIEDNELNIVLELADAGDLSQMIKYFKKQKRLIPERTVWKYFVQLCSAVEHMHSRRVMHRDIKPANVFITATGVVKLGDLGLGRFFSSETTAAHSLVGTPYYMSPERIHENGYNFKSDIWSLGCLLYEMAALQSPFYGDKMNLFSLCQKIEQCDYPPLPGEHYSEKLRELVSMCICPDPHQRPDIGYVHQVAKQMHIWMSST
Casein kinase II subunit alpha (Homo sapiens), sequence (P68400 whole entry, looked up): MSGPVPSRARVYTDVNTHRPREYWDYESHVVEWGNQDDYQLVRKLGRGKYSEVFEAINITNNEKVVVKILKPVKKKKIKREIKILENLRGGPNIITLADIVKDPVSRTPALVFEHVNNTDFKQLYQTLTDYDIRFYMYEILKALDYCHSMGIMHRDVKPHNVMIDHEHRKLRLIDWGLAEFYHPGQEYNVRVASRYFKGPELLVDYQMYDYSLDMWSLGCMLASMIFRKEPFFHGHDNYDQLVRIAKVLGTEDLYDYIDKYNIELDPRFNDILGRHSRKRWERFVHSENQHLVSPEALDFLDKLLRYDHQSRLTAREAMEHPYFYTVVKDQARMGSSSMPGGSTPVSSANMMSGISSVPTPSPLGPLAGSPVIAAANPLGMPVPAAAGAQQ
Serine/threonine-protein kinase Nek7 (Homo sapiens), sequence (Q8TDX7 whole entry, looked up): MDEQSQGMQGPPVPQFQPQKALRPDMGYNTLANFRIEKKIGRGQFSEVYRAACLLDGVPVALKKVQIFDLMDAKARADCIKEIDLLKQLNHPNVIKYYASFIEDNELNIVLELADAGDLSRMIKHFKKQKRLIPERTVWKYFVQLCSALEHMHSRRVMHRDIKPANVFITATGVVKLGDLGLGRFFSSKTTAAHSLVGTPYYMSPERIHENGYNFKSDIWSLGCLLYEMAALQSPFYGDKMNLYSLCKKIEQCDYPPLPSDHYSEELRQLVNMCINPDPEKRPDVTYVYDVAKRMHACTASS
Sphingosine kinase 1 (Homo sapiens), sequence (Q9NYA1 whole entry): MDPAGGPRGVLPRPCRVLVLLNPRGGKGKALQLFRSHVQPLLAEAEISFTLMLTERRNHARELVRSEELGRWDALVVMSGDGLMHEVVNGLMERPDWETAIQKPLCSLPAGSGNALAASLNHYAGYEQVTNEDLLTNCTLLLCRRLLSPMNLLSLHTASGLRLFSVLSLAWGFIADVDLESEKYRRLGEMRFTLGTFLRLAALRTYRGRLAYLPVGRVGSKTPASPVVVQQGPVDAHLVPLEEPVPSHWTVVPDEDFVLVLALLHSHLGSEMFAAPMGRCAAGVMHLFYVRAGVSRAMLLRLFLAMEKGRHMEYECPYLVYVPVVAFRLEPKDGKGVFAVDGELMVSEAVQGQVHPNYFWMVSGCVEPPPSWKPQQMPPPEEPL

## C[C@@H](Oc1cc(-n2cnc3ccc(OC4CCN(C)CC4)cc32)sc1C(N)=O)c1ccccc1Cl
[1]
  inhibition: -0.63%
[2]
  inhibition: -0.31%
[3]
  inhibition: -1.96%
[4]
  inhibition: 8.71%
[5]
  inhibition: 7.82%
[6]
  inhibition: 6.24%
[7]
  inhibition: 7.13%
[8]
  inhibition: 7.4%
[9]
  inhibition: 4.96%
[10]
  inhibition: 5.46%
[11]
  inhibition: 6.16%
[12]
  inhibition: 9.13%
[13]
  inhibition: 38.1%
[14]
  inhibition: 10.1%
[15]
  inhibition: 39.5%
[16]
  inhibition: -0.34%
[17]
  inhibition: 2.21%
[18]
  inhibition: 3.24%
[19]
  inhibition: 8.62%
[20]
  inhibition: 62%

— ChEMBL document CHEMBL1961873, “Compounds: GSK PKIS; Assays: Nanosyn kinase panel” (2012)
